Test results: PubChem BioAssay (NCI)
Compounds without any hit were thinned out: in the full panel of roughly 79,000, 15% have a hit. Cut-off read from the data, not from the text of the source: active = growth inhibition above about 70%; inactive = the rest.

Tests used:
[1] = NCI Yeast Anticancer Drug Screen. Data for the rad50 strain (AID 155);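 note: 0% = growth of vehicle-only cultures of the same strain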; settings: S. cerevisiae rad50 strain growth inhibition; at 50.0 µM; hits give high values
Procedure, shortened: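 Genetically altered yeast (DNA repair pathway); compound treatment; growth inhibition vs vehicle ctrl.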

[2] = NCI Yeast Anticancer Drug Screen. Data for the mec2-1 strain (AID 157); settings: S. cerevisiae mec2-1 strain, at 50.0 µM, hits give high values
Procedure, shortened: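 Yeast mec2-1 mutant treated with compound. Readout: growth inhibition vs vehicle controls.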

[3] = NCI Yeast Anticancer Drug Screen. Data for the sgs1 mgt1 strain (AID 161);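 note: 0% = growth of cultures given vehicle only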; settings: S. cerevisiae sgs1 mgt1 strain, at 50.0 µM, hits give high values
Procedure, shortened: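 Mutant yeast exposed to compound; growth scored against vehicle-only wells.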

[4] = NCI Yeast Anticancer Drug Screen. Data for the cln2 rad14 strain (AID 165);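 note: 0% = growth equal to vehicle treated cultures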; settings: S. cerevisiae cln2 rad14 strain, at 50.0 µM, hits give high values
Procedure, shortened: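 cln2 rad14 yeast strain; compound exposure; growth inhibition read vs vehicle controls.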

[5] = NCI Yeast Anticancer Drug Screen. Data for the bub3 strain (AID 167); settings: S. cerevisiae bub3 mutant strain, at 50.0 µM, hits give high values
Procedure, shortened: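 Yeast carrying a defined mutation is treated with each compound, and growth is compared with that of vehicle-exposed cells to give inhibition.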

[6] = NCI Yeast Anticancer Drug Screen. Data for the mlh1 rad18 strain (AID 175); settings: S. cerevisiae mlh1 rad18 strain growth inhibition; at 50.0 µM; hits give high values
Procedure, shortened: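 Yeast w/ defined DNA-repair lesions; compound exposure; growth vs vehicle controls → % inhibition.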

Measured: growth inhibition

Cc1cc([N+](=O)[O-])c(C)c(Br)c1C
inactive: [1] -8.45% | [2] -20.2% | [3] -37.7% | [4] 4.65% | [5] -38.5% | [6] -0.85%

CN(C(=O)C12C3C4C1C1C2C3C41C#N)C(C)(C)C (stereo not given)
inactive: [1] 20.6% | [2] 6.15% | [3] 2.5% | [4] 11.2% | [5] 20.5% | [6] 19.6%

CC(=O)COc1ccccc1[N+](=O)[O-]
inactive: [1] 9.65% | [2] 0% | [3] 8.15% | [4] 8.95% | [5] 1.3% | [6] 15.8%

CN(C=O)c1c(F)cc(C(=O)O)cc1F
inactive: [1] 3.05% | [2] 4.1% | [3] -3.3% | [4] 4.1% | [5] -6.65% | [6] 8.15%

CCC1(C)N=C(N)Nc2nc3cc(C)c(C)cc3n21 (stereo not given)
inactive: [1] 15.2% | [2] 17.7% | [3] 25.1% | [4] 7.05% | [5] 19.9% | [6] 21.4%

Cc1cc(N(CCC#N)CCC#N)ccc1/C(N=Nc1ccccc1)=N\NC(=O)c1cc(Cl)ccc1O
inactive: [1] 18.8% | [2] 9.8% | [3] 2.7% | [4] -3% | [5] -17.4% | [6] 30.9%

CNc1ccc(Cl)cc1C(N)=O
inactive: [1] 2.8% | [2] 6.9% | [3] 28.7% | [4] -3.25% | [5] 7.05% | [6] 19.9%

NC(=S)N/N=C1\CCCC1C(O)(C(F)(F)Cl)C(F)(F)Cl (stereo not given)
inactive: [1] 65.3% | [2] 17.6% | [3] 56.1% | [4] 35% | [5] 29.9% | [6] 62.5%

Cc1ccc(-n2cnc3c(Cl)ncnc32)cc1[N+](=O)[O-]
inactive: [1] -4.05% | [2] 12.3% | [3] 15.1% | [4] -45% | [5] 1.65% | [6] 10.9%

c1ccc(C(C2=Nc3cccc4cccc(c34)N2)c2ccccc2)cc1
inactive: [1] -36.6% | [2] -18.4% | [3] -50.7% | [4] 11.1% | [5] -9.75% | [6] -22.8%

CC1=CC(O)CC(C)(C)C1/C=C/C(C)=C/C=C/C(C)=C/C=C/C=C(C)/C=C/C=C(C)/C=C/C1=C(C)CC(O)CC1(C)C (stereo not given)
inactive: [1] 14.4% | [2] -15.4% | [3] 22.6% | [4] 16.4% | [5] -30.9% | [6] -37.1%

CCOC(=O)C(Cc1c[nH]c2ccccc12)NCCN (stereo not given)
inactive: [1] -4.85% | [2] 4.8% | [3] -1.45% | [4] -9.95% | [5] -7.25% | [6] -3.8%

[N-]=[N+]=NS(=O)(=O)CCc1ccc(Cl)cc1
inactive: [1] 4.55% | [2] -3.95% | [3] -12.4% | [4] -55% | [5] -17.9% | [6] 4.85%

O=C(Nc1ccc(F)c([N+](=O)[O-])c1)N(Cc1ccccc1)c1ccccc1
inactive: [1] 8.05% | [2] 1.05% | [3] 1.55% | [4] 5.95% | [5] 26.9% | [6] 16.9%

O=C(NO)C(=O)Nc1ccc(Cl)cc1[N+](=O)[O-]
inactive: [1] 47% | [2] 28.4% | [3] 36.5% | [4] 42% | [5] 49.1% | [6] 44.7%

COc1cc(C=C2C(=O)OC(C)(C)OC2=O)cc(OC)c1OC
inactive: [1] 3.45% | [2] -22.1% | [3] -11.3% | [4] 24.3% | [5] -21.5% | [6] 9.05%

C(=Nc1cnc2ccccc2c1)c1ccc2ccccc2n1
inactive: [1] -5.3% | [2] -13.4% | [3] -11.3% | [4] -6.2% | [5] -55.9% | [6] -14.8%

CC1CCN(C(=S)[S-])CC1.CC1CCN(C(=S)[S-])CC1.[Zn]
inactive: [1] 58.9% | [2] 9.05% | [3] 54.2% | [4] 34.2% | [5] 5.85% | [6] 32.9%

Nc1nnnn1-c1cccc(Cl)c1
inactive: [1] 7.5% | [2] 0.35% | [3] 1.6% | [4] -18.8% | [5] -2.4% | [6] 10.6%

CC1=C(CCC(C)CO)OC2CC3C4CCC5CC(O)CCC5(C)C4CCC3(C)C12 (stereo not given)
inactive: [1] -4.5% | [2] -22.6% | [3] -24.7% | [4] -1.9% | [5] -21.1% | [6] -16.4%
